Among all 68,000 compounds or so, about 2,700 (4%) showed an effect of 50% or more. Many of the other results were omitted from the sample, so strong results are more common in it than they were.

This assay deals with Plasmodium berghei. As to the kind of experiment: Screen against P. berghei liver stage (PbLuc), transformed with Luciferase, at 2uM. The format is functional, HepG2. Conditions: tested at 2 uM.
For `Cc1cnc(CN2CCCC(c3cc(C)[nH]n3)C2)cn1` (stereo unspecified), the INHIBITION is 43%. As for `Cc1nc(C2CCCNC2)cc(N2CCc3nc(N)sc3C2)n1` (stereo unspecified), the INHIBITION is recorded as 17.41%. As for `CCN(CC)S(=O)(=O)N1CCC(c2nccn2Cc2ccccn2)CC1`, the figure is -28.42%. To `CCCc1nnc(NC(=O)N2CCCC2c2ccncc2)s1` (stereo unspecified) belongs -24.78%; to `CC(C(=O)Nc1ccnn1C(C)C)N1CCN(Cc2ccccc2)CC1` (stereo unspecified), 47.68%.

Take `COCc1nc(C(=O)N2CCCCC2Cn2cc(C)cn2)cs1` (stereo unspecified): the INHIBITION turned out to be 29.71%. As to `COc1ccc2[nH]c(=O)c(CN(C)CCN3CCCC3)cc2c1`, the INHIBITION was 56.16%.

Turning to `CC(C)NC(=O)N1CCC2(CC1)[C@@H]1CN(C(=O)N(C)C)C[C@@H]1C(=O)N2C`, the INHIBITION is listed as 24.36%. With `CN1CCS(=O)(=O)[C@@H]2CCN(C(=O)CC(C)(C)C)CC[C@@H]21`, the INHIBITION stood at 50.17%. Turning to `Cc1cc(CN2CCN(CC3CC3)[C@@H]3CS(=O)(=O)C[C@@H]32)cc(C)c1O`, the INHIBITION is 25.45%. As for `COC(=O)c1sccc1S(=O)(=O)N1CCC(Oc2cccnn2)CC1`, the figure is 23.42%. As for `CN1CCCN(C(=O)c2cnc(Cc3c(Cl)cccc3Cl)nc2O)CC1`, the figure is -116.99%; as for `CN(C)c1nc(N)nc(CN2CCCC2c2cccs2)n1` (stereo unspecified), -43.18%. As to `CNC(=O)CN1CCOCC2(CCCN(Cc3ccc(F)cc3)C2)C1` (stereo unspecified), the INHIBITION was 34.24%.

Regarding `CC(C)(C)n1ncc2c(=O)[nH]c(N3CCN(CC(F)F)CC3)nc21`, the INHIBITION was determined as 66.74%. As for `CCc1nnc2n1CCN(C(=O)C(C)Oc1ccc(C#N)cc1)C2` (stereo unspecified), the figure is 10.77%; as for `CCC(=O)NCc1cc(Br)ccc1OC(F)F`, 43.8%; as for `Cc1cc(NC(=O)CNC2CCCN(c3cccnn3)C2)on1` (stereo unspecified), -3.06%.

In the case of `Cc1cc(-c2cnc(C3CC3)nc2CN(C)C(=O)c2ccccn2)on1`, the INHIBITION is recorded as 34.06%. `CN(C)CCNC(=O)c1ccc(OC2CCN(C(=O)CO)CC2)c(Cl)c1`: the INHIBITION is given as 14.63%. `CC(=O)Nc1nc(COc2nc(C)no2)cs1`: the INHIBITION is -4.89%. Regarding `CCc1nc(CN(C)C2CCN(Cc3nc(C4CC4)no3)C2)no1` (stereo unspecified), the INHIBITION was -45.03%. As for `O=C(C1CC1)N1Cc2[nH]nc(COCc3cccnc3)c2C1`, the INHIBITION was -14.61%. Turning to `Cc1csc(CCNc2ccc(C#N)cn2)n1`, the INHIBITION was 20.29%. To `CS(=O)(=O)c1nccn1Cc1ccncc1` belongs -52.32%; to `CC(NC(=O)Nc1cccnc1N1CCOCC1)c1ccncc1` (stereo unspecified), 0.45%; to `CC1CCCN(C(=O)CNC(=O)c2ccoc2)C1` (stereo unspecified), -13.92%. As to `O=C(CN1CCNC1=O)NCc1ccc2sccc2c1`, the INHIBITION turned out to be -18.57%. To `CCOC(=O)C1(Cc2ccccc2-c2ccccc2OC)CCNCC1` belongs 29.68%; to `CCn1cc(CN2CCc3nc(-c4ccccn4)nc(O)c3C2)cn1`, 57.4%.

Turning to `Cc1ccsc1C(=O)N1CCCN(Cc2cscn2)CC1`, the INHIBITION came to 29.12%. On to `COc1ccc2c(c1)CN(Cc1ccco1)C(=O)CCN2CC(C)(C)O`, for which the INHIBITION is recorded as -35.52%. As to `COc1cccc(OCC2CCCN(C(C)=O)C2)c1` (stereo unspecified), the INHIBITION worked out at 12.91%. As for `COCCn1cc(NC(=O)NCC(c2cccc(F)c2)N(C)C)cn1` (stereo unspecified), the figure is 45.57%; as for `CCn1nc(C)c(CNC(=O)c2nnc3ccccc3n2)c1C`, 70.37%; as for `Cc1ccc(N2CCC(c3cc(Cc4ccccc4)n[nH]3)CC2)nn1`, -45.89%. Take `CS(=O)(=O)CCC(=O)N1CCC2(CCCN(C3CCOCC3)C2=O)C1` (stereo unspecified): the INHIBITION was -11.19%. As for `Cc1ccc(CN2CCC3(CC2)CC(c2cccnc2)C(=O)N3C)o1` (stereo unspecified), the INHIBITION turned out to be 8.6%. For the compound `CC(C)(C)C(=O)N1CCCC1(C(=O)N1CCCC1)c1cnccn1` (stereo unspecified), the INHIBITION came out at 33.56%.

`c1cc2occc2c(N2CCCC(c3nncn3C3CC3)C2)n1` (stereo unspecified): the INHIBITION was 12.62%. With `COCC(=O)N1C[C@H]2CN(Cc3csc(C)n3)C(=O)[C@H]2C1`, the INHIBITION came to -6.13%. As for `O=C1CC[C@H]2[C@H](CCN2C(=O)N2CCCC2)N1Cc1ccncc1`, the figure is -61.95%; as for `CNC(=O)c1nn(C)cc1NC(=O)C(C)n1ncc(Cl)c1C` (stereo unspecified), -11.07%.

On to `NC1CC(C(F)(F)F)=NC=C1c1ccccc1` (stereo unspecified), for which the INHIBITION is reported as 25.93%. On to `CCn1c(CC2CCN(C(=O)c3cc(C(C)C)n[nH]3)CC2)n[nH]c1=O`, for which the INHIBITION is given as 3.06%. As for `CC(=O)NCCCSC1CCN(c2ccccc2F)C1=O` (stereo unspecified), the INHIBITION was 75.22%. Turning to `CCCc1ccc(C(=O)N2CCn3c(nnc3C(C)C)C2)cc1`, the INHIBITION is 15.08%. As to `CC(C)Nc1ncnc2c1CCN(C(=O)NCc1cccc(F)c1)CC2`, the INHIBITION is given as -36.75%. In the case of `CCNC(=O)[C@@H]1C[C@H](N)CN1C1CCN(c2ccccc2OC)CC1`, the INHIBITION is on record as 23.64%.

For the compound `c1ccc(OC2C[C@@H]3CN(Cc4cnccn4)C[C@@H]3C2)cc1` (stereo partly specified), the INHIBITION amounted to 50.32%. As for `O=C(c1ccn(-c2cccc(F)c2)n1)N1CCN(CCO)CC1`, the figure is 19.12%. Regarding `COc1ccccc1C(=O)Nc1cc(CC(C)C)nn1C`, the INHIBITION came out at 56.02%. Consider `O=C1CO[C@@H]2CN(CC3CCOC3)C[C@H]2N1Cc1cccc(F)c1` (stereo partly specified), for which the INHIBITION is reported as -12.84%. Consider `Cc1csc2c(=O)n3c(nc12)CCN(C(=O)c1ccccn1)CC3`, for which the INHIBITION was determined as -25.54%. With `Cc1ccc(C)c(OC(C)C(=O)NCCNc2cccnc2)c1` (stereo unspecified), the INHIBITION was 33.36%. In the case of `CCS(=O)(=O)CCN1CCC(N(C)Cc2ncc(C)o2)C1` (stereo unspecified), the INHIBITION is recorded as 31.55%. As for `c1ccc(COc2ccccc2CNC2CCc3ncnn3C2)cc1` (stereo unspecified), the INHIBITION is 11.95%.

With `CS(=O)(=O)CC1CCCN(C(=O)Cn2cccc(C(F)(F)F)c2=O)C1` (stereo unspecified), the INHIBITION was determined as 33.96%. As for `CCN(CC)Cc1cc(C(=O)N2CCC3(CCN(C)CC3)C2)c(C)o1`, the figure is -14.17%; as for `c1cnc(N2CC[C@@H](OCC3CC3)[C@@H]2Cc2cccnc2)nc1`, 23.21%. As to `CCc1cc(C)c(C(=O)N2CCCC2CC(=O)c2cnn(C)c2)o1` (stereo unspecified), the INHIBITION is 9.3%.

With `CC(NC(=O)COc1cccc[n+]1[O-])C1CC1` (stereo unspecified), the INHIBITION is 25.69%. On to `CC(C)c1nn(C)c(N(C)C)c1CNCC(O)c1ccccc1` (stereo unspecified), for which the INHIBITION is recorded as 35.65%. To `CCN(CC)C(CNC(=O)c1c(C)noc1C(C)C)c1ccsc1` (stereo unspecified) belongs -25.61%; to `Cc1ccc([C@@H]2CN(C(=O)c3ccsc3)C[C@H]2NC(=O)C2CC2)cc1`, 50.57%. To `COc1cccc(OCCc2nc3c(cc2C(N)=O)CCC3)c1` belongs 23.18%.

(Values after ChEMBL document CHEMBL4513216, “Probing the Open Global Health Chemical Diversity Library for Multistage-Active Starting Points for Next-Generation Antimalarials” (ACS Infect Dis, 2020).)
